In PubChem BioAssay:
The source made the active and inactive calls. Unless noted, how the calls were made is not given here.

What was measured:
[1] = HepG2 liver cancer cell viability effects, profiling panel, resazurin fluorescence, 24 h, PK04 Diversity Set (AID 1172); conditions: higher = more signal
[2] = basal S. cerevisiae growth modulation, no modifier, primary screen, OD600, strain BY4716, 24 h, basal condition (AID 1173); conditions: OD600, 24 h, higher = more signal, called active from +8 up or from −8 down
[3] = MM1S myeloma cell viability, profiling panel, resazurin fluorescence, basal, 24 h, PK04 Diversity Set (AID 1174); conditions: higher = more signal, called active from +8 up or from −8 down;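 further: MM1S multiple myeloma cell line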
[4] = molecular target: Dihydroorotate dehydrogenase (quinone), mitochondrial (Plasmodium falciparum (isolate 3D7)) (UniProt Q08210); assay: PfDHODH enzyme inhibitors, primary screen, biochemical, C-terminal His tag, absorbance 600 nm (AID 1175); conditions: DCIP absorbance 600 nm, higher = more signal, called active from +8 up or from −8 down;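 further: recombinant parasite enzyme with a five histidine tag at its C terminus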
Dihydroorotate dehydrogenase (quinone), mitochondrial (Plasmodium falciparum (isolate 3D7)), sequence (Q08210 whole entry, looked up): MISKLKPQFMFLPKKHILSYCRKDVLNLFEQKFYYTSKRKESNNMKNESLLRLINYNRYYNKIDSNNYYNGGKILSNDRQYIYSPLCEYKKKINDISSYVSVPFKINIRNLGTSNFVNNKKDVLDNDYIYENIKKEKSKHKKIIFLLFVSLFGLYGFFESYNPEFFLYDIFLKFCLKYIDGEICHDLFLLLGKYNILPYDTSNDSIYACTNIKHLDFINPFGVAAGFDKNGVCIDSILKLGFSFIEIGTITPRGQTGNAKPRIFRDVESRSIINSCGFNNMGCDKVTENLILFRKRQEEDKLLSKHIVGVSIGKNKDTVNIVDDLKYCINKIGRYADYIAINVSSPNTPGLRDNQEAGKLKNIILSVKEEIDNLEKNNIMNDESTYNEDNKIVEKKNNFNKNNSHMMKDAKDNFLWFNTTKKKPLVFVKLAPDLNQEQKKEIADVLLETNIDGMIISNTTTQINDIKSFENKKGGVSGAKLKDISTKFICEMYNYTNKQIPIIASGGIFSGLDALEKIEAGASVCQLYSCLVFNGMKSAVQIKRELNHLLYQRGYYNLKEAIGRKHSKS

[5] = P. aeruginosa biofilm formation inhibitors, primary screen, strain PAO1, LB-PBS medium, absorbance 600 nm (AID 1176); conditions: P. aeruginosa PAO1 growth/biofilm, A600, 12 h; higher = more signal
[6] = S. cerevisiae RM11-1a growth modifiers, primary screen, strain RM11-1a, OD600, basal, 24 h (AID 1177); conditions: OD600, 24 h, higher = more signal, called active from +8 up or from −8 down;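 further: cultures grown under basal conditions with no added stressor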
[7] = E. coli acrAB mutant growth effects, primary screen, E. coli filamentation inducers, strain DRC39, OD650, 24 h (AID 1178); conditions: higher = more signal, called active from +8 up or from −8 down;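 further: growth measured as culture turbidity by optical density at 650 nm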
[8] = E. coli acrAB mutant growth effects, primary screen, E. coli filamentation inducers, strain DRC39, OD650, 48 h (AID 1179);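 further: screen aims at cell division blockers that make cells filament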; conditions: E. coli DRC39 delta-acrAB growth, higher = more signal, called active from +8 up or from −8 down
[9] = RPMI8226 myeloma cell viability, profiling panel, resazurin fluorescence, basal, 24 h, PK04 Diversity Set (AID 1180); conditions: higher = more signal;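 further: RPMI8826 multiple myeloma cell line at 5000 cells per well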
[10] = molecular target: E3 ubiquitin-protein ligase XIAP (Homo sapiens) (UniProt P98170); assay: XIAP binders, primary screen, biophysical, small-molecule microarray, fluorescence 635 nm (AID 1181); conditions: small-molecule microarray binding, higher = more signal;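 further: score merges 667 nm emission and signal to noise over triplicate slides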
E3 ubiquitin-protein ligase XIAP (Homo sapiens), sequence (P98170 whole entry, looked up): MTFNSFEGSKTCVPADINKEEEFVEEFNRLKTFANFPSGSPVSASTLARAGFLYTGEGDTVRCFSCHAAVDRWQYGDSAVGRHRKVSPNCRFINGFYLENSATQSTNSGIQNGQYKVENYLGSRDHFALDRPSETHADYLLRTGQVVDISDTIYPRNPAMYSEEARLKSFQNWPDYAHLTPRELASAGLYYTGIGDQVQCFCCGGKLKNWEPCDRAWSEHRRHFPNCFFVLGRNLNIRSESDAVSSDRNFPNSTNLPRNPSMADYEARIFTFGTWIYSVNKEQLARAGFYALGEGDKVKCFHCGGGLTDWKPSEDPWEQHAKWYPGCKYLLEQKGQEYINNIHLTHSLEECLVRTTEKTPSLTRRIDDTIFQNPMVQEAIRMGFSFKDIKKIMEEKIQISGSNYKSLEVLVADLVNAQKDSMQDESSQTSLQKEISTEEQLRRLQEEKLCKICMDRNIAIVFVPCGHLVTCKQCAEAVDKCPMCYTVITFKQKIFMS

[11] = test system: XIP peptide (Xip251-270) binding; assay: small-molecule binders of XIP peptide, primary screen, biochemical, small-molecule microarray, fluorescence 635/667 nm, 0.1 µg/mL protein (AID 1182); conditions: fluorescent protein binding, 635 nm, higher = more signal, called active from +8 up or from −8 down
XIP peptide (Xip251-270) = assay: small-molecule binders of XIP peptide, primary screen, biochemical, small-molecule microarray, fluorescence 635/667 nm, 0.5 µg/mL protein (AID 1183); conditions: small-molecule microarray binding, fluorescence 635 nm; higher = more signal
[12] = Plasmodium falciparum growth inhibition, primary screen, strain 3D7, DAPI fluorescence, 100 nL (AID 1184);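 further: parasites grown inside human red blood cells in medium with human serum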; conditions: P. falciparum 3D7 growth, 3 d, higher = more signal
[13] = molecular target: Homeobox protein Hox-A13 (Mus musculus) (UniProt Q62424); assay: inhibitors of HoxA13-DNA binding, primary screen, biochemical, fluorescence polarization, labeled oligonucleotide (AID 1185); conditions: 15 min, higher = more signal, called active from +8 up or from −8 down
Homeobox protein Hox-A13 (Mus musculus), sequence (Q62424 whole entry, looked up): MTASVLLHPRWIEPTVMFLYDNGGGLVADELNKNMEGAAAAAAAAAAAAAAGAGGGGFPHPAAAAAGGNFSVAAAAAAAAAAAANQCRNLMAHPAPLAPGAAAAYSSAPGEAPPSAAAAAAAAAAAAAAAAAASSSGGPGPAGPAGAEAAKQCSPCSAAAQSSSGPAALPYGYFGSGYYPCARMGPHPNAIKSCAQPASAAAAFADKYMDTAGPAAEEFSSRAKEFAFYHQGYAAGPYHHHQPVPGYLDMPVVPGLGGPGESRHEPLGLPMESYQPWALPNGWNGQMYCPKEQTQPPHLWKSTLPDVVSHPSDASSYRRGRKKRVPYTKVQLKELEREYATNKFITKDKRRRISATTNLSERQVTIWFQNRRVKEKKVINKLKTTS

[14] = inhibitors of hydroxyurea-induced Chk1 phosphorylation, primary screen, imaging, HeLa, phospho-Chk1 antibody, percent positive cells (AID 1186); conditions: hydroxyurea-induced phospho-Chk1 immunofluorescence imaging, higher = more signal
[15] = inhibitors of hydroxyurea-induced Chk1 phosphorylation, primary screen, imaging, HeLa, phospho-Chk1 nuclear intensity (AID 1187); conditions: hydroxyurea-induced phospho-Chk1 immunofluorescence imaging, higher = more signal

SMILES: COc1ccc([Si](C)(C)[C@@H]2[C@@H](CC(=O)N3Cc4ccccc4C[C@H]3CO)O[C@]3(C(=O)N(Cc4cccc(N5CCC5=O)c4)c4ccccc43)[C@H]2C)cc1
- z-score [1]: -0.0715
- z-score [2]: 0.984 (inactive)
- z-score [3]: -0.922 (inactive)
- composite z-score [4]: -3.46 (inactive)
- z-score [5]: 2.04 (inactive)
- z-score [6]: 1.38 (inactive)
- z-score [7]: 0.249 (inactive)
- z-score [8]: -0.0051 (inactive)
- z-score [9]: -0.828
- composite z-score [10]: 0.0819
- composite z-score [11]: 0.607 (inactive)
- composite z-score (XIP peptide (Xip251-270)): 0.736
- z-score [12]: -2.55
- z-score [13]: -1.51 (inactive)
- z-score [14]: -0.342 (inactive)
- z-score [15]: -0.0386 (inactive)

SMILES: O=C(O)[C@@]1(CCS(=O)(=O)c2ccccc2)N=C(c2ccc(OCCCO)cc2)O[C@H]1c1ccccc1
- z-score [1]: 0.489
- z-score [2]: -1.11 (inactive)
- z-score [3]: 0.409 (inactive)
- composite z-score [4]: -0.0555 (inactive)
- z-score [5]: -1.27 (inactive)
- z-score [6]: -0.357 (inactive)
- z-score [7]: 0.28 (inactive)
- z-score [8]: -0.275 (inactive)
- z-score [9]: 1.26
- composite z-score [10]: 0.0952
- composite z-score [11]: 1.15 (inactive)
- composite z-score (XIP peptide (Xip251-270)): 0.392
- z-score [12]: -0.471
- z-score [13]: -5.76 (inactive)
- z-score [14]: 0.0733 (inactive)
- z-score [15]: 0.0816 (inactive)

SMILES: O=C(CS)NCCCCCNC(=O)[C@@H]1C[C@@H]2C(=O)NCC(=O)N2[C@@H]1c1ccc(O)cc1
- z-score [1]: -0.701
- z-score [2]: 0.272 (inactive)
- z-score [3]: -1.06 (inactive)
- composite z-score [4]: 0.424 (inactive)
- z-score [5]: 1.5 (inactive)
- z-score [6]: -0.0231 (inactive)
- z-score [7]: -0.401 (inactive)
- z-score [8]: -1.04 (inactive)
- z-score [9]: -0.492
- composite z-score [10]: -0.0536
- composite z-score [11]: 0.366 (inactive)
- composite z-score (XIP peptide (Xip251-270)): 0.352
- z-score [12]: -1.16
- z-score [13]: -1.43 (inactive)
- z-score [14]: 0.258 (inactive)
- z-score [15]: 0.425 (inactive)

SMILES: COCCOC(=O)N1C(=O)[C@@]2(c3cc(C#CC4(O)CCCCCC4)ccc31)[C@H](c1ccccc1OCCO)N1[C@H](c3ccccc3)[C@H](c3ccccc3)OC(=O)[C@H]1[C@@H]2C(=O)N1CCc2cc(OC)c(OC)cc2C1
- z-score [1]: 0.598
- z-score [2]: 2.06 (inactive)
- z-score [3]: -0.9 (inactive)
- composite z-score [4]: 0.445 (inactive)
- z-score [5]: 2.26 (inactive)
- z-score [6]: 3.05 (inactive)
- z-score [7]: -0.404 (inactive)
- z-score [8]: -0.405 (inactive)
- z-score [9]: -0.203
- composite z-score [10]: -0.127
- composite z-score [11]: 0.164 (inactive)
- composite z-score (XIP peptide (Xip251-270)): 0.741
- z-score [12]: -1.89
- z-score [13]: -0.494 (inactive)
- z-score [14]: -0.149 (inactive)
- z-score [15]: 0.27 (inactive)

SMILES: O=C1O[C@@H](c2ccccc2)[C@@H](c2ccccc2)N2[C@@H](c3ccccc3OCCO)[C@]3(C(=O)Nc4ccc(C#CC5(O)CCCCCC5)cc43)[C@@H](C(=O)N3CCN(c4ncccn4)CC3)[C@H]12
- z-score [1]: 0.0783
- z-score [2]: 1.62 (inactive)
- z-score [3]: -1.18 (inactive)
- composite z-score [4]: 0.937 (inactive)
- z-score [5]: 1.94 (inactive)
- z-score [6]: 4.01 (inactive)
- z-score [7]: -0.418 (inactive)
- z-score [8]: 0.247 (inactive)
- z-score [9]: -0.737
- composite z-score [10]: 0.372
- composite z-score [11]: -0.0661 (inactive)
- composite z-score (XIP peptide (Xip251-270)): 0.661
- z-score [12]: -2.17
- z-score [13]: -1.01 (inactive)
- z-score [14]: -0.0019 (inactive)
- z-score [15]: 0.451 (inactive)

SMILES: CC(C)NC(=O)[C@@H]1c2ccccc2C(=O)N(C(C)C)[C@H]1c1ccc(CO)cc1
- z-score [1]: 1.02
- z-score [2]: -0.37 (inactive)
- z-score [3]: 0.537 (inactive)
- composite z-score [4]: 0.654 (inactive)
- z-score [5]: -0.397 (inactive)
- z-score [6]: 0.0971 (inactive)
- z-score [7]: 0.494 (inactive)
- z-score [8]: 0.671 (inactive)
- z-score [9]: 0.135
- composite z-score [10]: -0.398
- composite z-score [11]: 0.736 (inactive)
- composite z-score (XIP peptide (Xip251-270)): 0.226
- z-score [12]: -0.25
- z-score [13]: -2.52 (inactive)
- z-score [14]: -0.0669 (inactive)
- z-score [15]: 0.385 (inactive)

SMILES: CCOC(=O)C[C@H]1[C@H](OC(=O)c2ccc(-c3ccccc3)cc2)[C@@H](NC(=O)c2ccccc2)c2cc(OCCCO)ccc2N1C(=O)c1ccc2ccccc2n1
- z-score [1]: -0.471
- z-score [2]: 0.171 (inactive)
- z-score [3]: -0.397 (inactive)
- composite z-score [4]: -0.12 (inactive)
- z-score [5]: -0.17 (inactive)
- z-score [6]: -0.888 (inactive)
- z-score [7]: 0.27 (inactive)
- z-score [8]: 0.256 (inactive)
- z-score [9]: -0.258
- composite z-score [10]: 0.132
- composite z-score [11]: 0.304 (inactive)
- composite z-score (XIP peptide (Xip251-270)): 0.0388
- z-score [12]: 1.24
- z-score [13]: -1.19 (inactive)
- z-score [14]: -0.0348 (inactive)
- z-score [15]: -0.234 (inactive)

SMILES: COc1ccc([C@H]2C[C@H]3C(Br)=C[C@@]2(CO)C(=O)[C@]32CO2)cc1
- z-score [1]: 0.231
- z-score [2]: -4.42 (inactive)
- z-score [3]: -0.445 (inactive)
- composite z-score [4]: -0.174 (inactive)
- z-score [5]: 0.118 (inactive)
- z-score [6]: -0.121 (inactive)
- z-score [7]: -0.0919 (inactive)
- z-score [8]: -0.0065 (inactive)
- z-score [9]: -0.384
- composite z-score [10]: 0.0009
- composite z-score [11]: -0.358 (inactive)
- composite z-score (XIP peptide (Xip251-270)): -0.311
- z-score [12]: 0.951
- z-score [13]: -1.05 (inactive)
- z-score [14]: -0.0281 (inactive)
- z-score [15]: 0.202 (inactive)

SMILES: COC(=O)[C@]1(CCC(=O)OC(C)(C)C)N=C(c2ccc(OCCCO)cc2)O[C@@H]1c1ccccc1
- z-score [1]: -0.134
- z-score [2]: -0.761 (inactive)
- z-score [3]: -0.671 (inactive)
- composite z-score [4]: -0.134 (inactive)
- z-score [5]: 0.438 (inactive)
- z-score [6]: 0.504 (inactive)
- z-score [7]: 3.37 (inactive)
- z-score [8]: 0.648 (inactive)
- z-score [9]: -1.47
- composite z-score [10]: 0.153
- composite z-score [11]: 1.87 (inactive)
- composite z-score (XIP peptide (Xip251-270)): 0.761
- z-score [12]: -2.31
- z-score [13]: -4.4 (inactive)
- z-score [14]: -0.621 (inactive)
- z-score [15]: -0.545 (inactive)
